Hits are enriched below; roughly 0.99% of the tested compounds scored in any of these assays.
TRPML1 inh: qHTS for Inhibitors of the Human Mucolipin Transient Receptor Potential 1 (TRPML1); TRPML1-inducible cells, Ca2+ dye fluorescence, FDSS; stronger effect = lower value; inhibition of EC80 agonist-evoked calcium signal; activity change, negative = inhibition, % (test concentration not listed); 390,000 tested, 0.02% active; AID 624415, 2012; in the data active = activity change below about -50%; inconclusive = between about -30% and that limit;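 also: stimulus is agonist 54-4 at its EC80 concentration; % is scaled to controls: 0 for no effect and ±100 for the full control effect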
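Calcium fluorescence in TRPML1-DL cells induced overnight with Tet: a 110 s read after compound pin addition, then a 110 s antagonist read after challenge with 54-4 at 4 uM final (EC80).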
TRHR enhancer-1: qHTS for Small Molecule Agonists and Allosteric Enhancers of Human TRH Receptor: Primary Screen for Enhancers; TRHR cells, fluo-8 calcium fluorescence, EC20 TRH enhancement; 360,000 tested, 0.66% active; Thyrotropin-releasing hormone receptor (Homo sapiens), P34981; enhancement, % at 2 µM; AID 493056, 2011; in the data active = enhancement above about 30%; also: 0% is about no effect
Target sequence (P34981 whole entry, looked up): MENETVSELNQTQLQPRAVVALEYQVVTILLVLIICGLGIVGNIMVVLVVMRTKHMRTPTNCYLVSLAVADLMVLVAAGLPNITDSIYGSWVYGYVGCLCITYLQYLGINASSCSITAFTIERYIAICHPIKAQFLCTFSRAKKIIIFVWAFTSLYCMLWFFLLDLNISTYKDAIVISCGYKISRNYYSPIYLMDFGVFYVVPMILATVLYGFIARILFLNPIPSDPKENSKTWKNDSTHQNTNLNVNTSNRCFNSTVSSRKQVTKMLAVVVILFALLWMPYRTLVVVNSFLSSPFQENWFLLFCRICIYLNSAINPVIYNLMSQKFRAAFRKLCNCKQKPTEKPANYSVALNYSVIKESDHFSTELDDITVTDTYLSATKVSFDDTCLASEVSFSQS
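Enhancer read-out: after compound pinning and an initial kinetic agonist-mode read, an EC20 of TRH (10 nM final) was injected and fluo-8 calcium signal (Ex 480/Em 530) followed at 1 s/cycle for 100 cycles in TRHR-expressing cells.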
TRPV1 agonist: HTS Assay for Compounds that Act as Agonists of the Vanilloid Receptor 1; Transient receptor potential cation channel subfamily V member 1 (Homo sapiens), Q8NER1; TRPV1-expressing cells, Fluo-8 calcium influx, agonist mode; activation, % at 8.33 µM; 320,000 tested, 0.19% active; AID 540275, 2011; in the data active = activation above about 80%; inconclusive = between about 30% and that limit; also: 0% is about no effect
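Cells expressing TRPV1 were dye-loaded with Fluo-8 and read kinetically: 10 s baseline, 3 min after compound (agonist portion), then 2 min after EC20 capsaicin (allosteric enhancer portion). Calcium-bound dye fluorescence at 480/520 nm.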
TRHR agonist-1: qHTS for Small Molecule Agonists and Allosteric Enhancers of Human TRH Receptor: Primary Screen for Agonists; activation, % at 2 µM; TRHR cells, calcium flux fluo-8, FDSS agonist mode; AID 493084, 2011; 360,000 tested, 0.18% active; in the data active = activation above about 30%; also: 0% is about no effect
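TRHR-expressing cells, plated overnight in medium with 10% serum, were loaded with fluo-8 calcium dye at room temperature. After a 10 s baseline, library compound was pin-added and calcium release was recorded kinetically (ex 480/em 530) as agonist response.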
TRPML1 ag: qHTS for Agonists of the Human Mucolipin Transient Receptor Potential 1 (TRPML1). TRPML1-expressing cells, Ca2+ dye fluorescence, FDSS. activation, % (concentration not given with the values). 410,000 tested, 0.12% active. AID 624414, 2012; in the data active = activation above about 50%; inconclusive = mostly about 30% to 49%; also: 0% is about no effect
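Kinetic FDSS Ca2+ read in Tet-induced TRPML1-DL cells (ABD Ca8 dye plus quencher, 45-90 min RT loading): baseline, then compound, then 110 s agonist window; EC80 agonist 54-4 at 4uM final added afterwards for a 110 s antagonist window.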
TRPV1 PAM: HTS Assay for Compounds that Act as Potentiators of the Vanilloid Receptor 1 | potentiation, % at 8.33 µM | TRPV1-expressing cells, Fluo-8 calcium influx, capsaicin EC20 potentiation | 320,000 tested, 0.02% active | Transient receptor potential cation channel subfamily V member 1 (Homo sapiens), Q8NER1 | AID 540277, 2011; in the data active = potentiation above about 80%; inconclusive = between about 30% and that limit; also: 0% is about no effect
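TRPV1-expressing cells were cultured overnight at 35.5C and loaded with Fluo-8 calcium dye for 40 to 90 min at room temperature. After a 10 s baseline, compound was added and calcium influx was read kinetically for 3 min (ex 480/em 520 nm).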
TRHR enhancer-2: qHTS for Small Molecule Agonists and Allosteric Enhancers of Human TRH Receptor: Confirmation Screen for Enhancers; shares compounds with TRHR enhancer-1; TRH receptor cell assay, enhancer confirmation qHTS; activity change, negative = inhibition, % at 46.1 µM; 970 tested, under 10 active; AID 493076, 2011;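 also: compound effect scored on response to added TRH at EC20 of 10 nM; 0% is about no effect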
TRHR agonist-2: qHTS for Small Molecule Agonists and Allosteric Enhancers of Human TRH Receptor: Confirmation Screen for Agonists; shares compounds with TRHR enhancer-1; TRHR-expressing cells, agonist activation read-out; Potency, µM (doses to about 46.1 µM), for inactives: at the top dose activation, hits mostly activators; AID 493078, 2011; 970 tested, 8% active; also: potency is read from the fitted curve at half-maximal effect; 0% is about no effect; nearly all actives have a fitted effect of over 75% in size
Numbers without * were called inactive; ? = inconclusive; . = no result shown. Unless noted, calls follow the shape of the dose curve; as a rule, active = well fitted curve in the direction sought with a large enough effect; inconclusive = small, poorly fitted or top-dose-only effect, or another doubt; inactive = no such curve, though single readings can be large; an effect the other way counts as inactive or inconclusive.

SMILES	TRPML1 inh	TRHR enhancer-1	TRPV1 agonist	TRHR agonist-1	TRPML1 ag	TRPV1 PAM	TRHR enhancer-2	TRHR agonist-2
CN(Cc1ccccc1)/[N+]([O-])=N/Oc1ccc([N+](=O)[O-])cc1[N+](=O)[O-]	-13	.	.	.	1	.	.	.
Cc1ccc2c(NC(=O)c3ccco3)cccc2n1	-10	42*	2	0	0	12	-1	0%
COc1ccc(CNC(=O)CCCc2ccccc2)cc1	12	-1	.	0	0	.	.	.
Cc1nc2ccc(C(=O)Nc3ccccc3Cl)cc2s1	.	51*	?	-1	.	-31	3	1%
Cc1ccc(C(=O)C[n+]2cccc3cccc(O)c32)cc1	.	.	.	.	6	.	.	.
CCCN(CCC)CCNC(=O)Cn1ncc2c([nH]c3ccc(C)cc32)c1=O	22	-4	.	-1	5	.	.	.
COc1ccc(C(=O)OCC(=O)NCC2CCCCC2)cc1F	20	41*	17	-1	0	-11	3	1%
O=C1/C(=C/c2ccc(O)cc2)SC(=S)N1CC1CCCO1 (configuration not stated)	0	16	26	39*	17	-6	-6	?
NCCSc1c(-c2ccc(F)cc2)[nH]c2ccccc12	-5	45*	3	4	3	3	2	?
O=C(C[n+]1cc(Br)cc(Br)c1)c1ccc2ccccc2c1	.	.	.	.	0	.	.	.
COc1ccc(NC(=O)c2c(NCc3ccc(C)o3)sc3c2CCC(C)C3)cc1 (configuration not stated)	5	5	.	0	1	.	.	.
Cc1cc(NC(=O)c2ccc([N+](=O)[O-])cc2Cl)ccc1NC(=O)c1ccco1	-4	-2	-2	0	-1	3	.	.
CC1(C)Cc2c(sc(NC(=O)c3ccc4ncsc4c3)c2C(N)=O)C(C)(C)N1	-16	44*	2	0	-1	-6	9	0%
Cc1ccc(C2=NN(CC(=O)NCCCN(CC(C)C)CC(C)C)C(=O)CC2)cc1	-6	-1	.	-1	-1	.	.	.
CN(C)S(=O)(=O)c1ccc(C(=O)NCC(=O)N/N=C/c2ccccc2)cc1	35	82*	?	1	0	-16	-3	-1%
COc1ccccc1C(=O)NC(CCSC)C(=O)NNC(=O)C(C)Oc1ccccc1F (configuration not stated)	7	-5	-1	0	-1	-1	.	.
Cc1ccc(-c2c3c(=O)n(C)c(=O)n(C)c3c3cnc4ccccc4n23)cc1	-1	59*	.	0	0	.	-1	2%
Cc1noc(C)c1CSc1nnc2sc3ccccc3n12	5	43*	-4	0	0	15	-5	1%
Cc1cc(C)nc(NN2C(=O)/C(=C/c3ccc(O)cc3)SC2=S)n1	2	7	16	36*	16	0	-6	21µM*
CCc1ccc(C(=O)NCC2COc3ccccc3O2)o1 (configuration not stated)	11	60*	22	0	0	-26	-8	1%
COc1ccc(S(=O)(=O)N2CCCCC2)cc1NC(=S)Nc1ccccc1	25	56*	1	0	0	7	-2	1%
